Consider ten molecules from PubChem BioAssay (EPA / NIEHS).

Each structure is given as a SMILES string. Inconclusive results are not listed. The source made the active and inactive calls. Rule for the calls, unless noted: active = hit-call score of the fitted dose curve at least 0.9, where 1 is the maximum; inactive = score below 0.9.

Read-out in experiment [1]: Monocyte Chemoattractant Protein-1 (MCP1), CCL2 (gene 6347)
The experiment in a line: BSK_SAg_MCP1: BioMAP Diversity Plus: SAg Assay for Monocyte Chemoattractant Protein-1 (MCP1) Biomarker Activity (AID 2283090). The conditions noted are these: primary human HUVEC with PBMC; actives raise or lower the signal. In a few lines: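 MCP-1 levels in the endothelial–PBMC SAg co-culture were quantified by ELISA at 24 h post-dosing; both increases and decreases versus DMSO scored. Cytotoxicity monitored by SRB total protein in parallel cultures.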

Read-out in experiment [2]: E-selectin (Homo sapiens) (UniProt P16581)
In words: BSK_SAg_Eselectin: BioMAP Diversity Plus: SAg Assay for Eselectin Biomarker Activity (AID 2283091). The conditions noted are these: primary human HUVEC with PBMC; actives raise or lower the signal. In a few lines: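 Primary human endothelial cells and peripheral blood mononuclear cells were co-cultured and exposed to chemical for 24 hours. E-selectin levels were then quantified by ELISA, with bidirectional curve fitting normalised to DMSO controls.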

Read-out in experiment [3]: Monokine induced gamma interferon (MIG), CXCL9 (gene 4283)
In words: BSK_SAg_MIG: BioMAP Diversity Plus: SAg Assay for Monokine induced gamma interferon (MIG) Biomarker Activity (AID 2283092). The following applies: primary human HUVEC with PBMC; actives raise or lower the signal. The procedure, abridged: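 HUVEC plus human PBMC co-culture, chemicals dosed and MIG (CXCL9) quantified by ELISA at 24 h. Bidirectional curve fitting against DMSO as negative control and baseline, so both gain and loss of signal count as activity.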

Experiment [4] is described as follows: BSK_SAg_PBMCCytotoxicity: PBMC Cytotoxicity Assessment in the BioMAP Diversity Plus: SAg Assay (AID 2283093).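 Note: PBMC viability measured as Alamar Blue reduction fluorescence at 546/580 nm; fitted both ways against DMSO so a hit may be loss or gain of signal.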 The conditions noted are these: primary human HUVEC with PBMC. In a few lines:
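Compound added to 75,000 PBMC/well for 1 h; SEB and TSST-1 then added at 20 ng/mL final each; 90 h incubation; Alamar Blue 6 h; read 546/580 nm ex/em. Activity fitted bidirectionally relative to DMSO baseline.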

Read-out in experiment [5]: Interleukin-8 (IL8), CXCL8 (gene 3576)
The experiment in a line: BSK_SAg_IL8: BioMAP Diversity Plus: SAg Assay for Interleukin-8 (IL8) Biomarker Activity (AID 2283094). The conditions noted are these: primary human HUVEC with PBMC; actives raise or lower the signal. The procedure, abridged: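 Human umbilical vein endothelial cells co-cultured with peripheral blood mononuclear cells; IL-8 measured by ELISA 24 h after chemical dosing. Bidirectional concentration-response fitting used DMSO as negative control and activity baseline.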

A short description of experiment [6]: BSK_SAg_Proliferation: Cell Proliferation Assessment in the BioMAP Diversity Plus: SAg Assay (AID 2283095).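 Note: relative cell number as total protein by SRB absorbance in sub-confluent culture.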 The conditions noted are these: primary human HUVEC with PBMC. The procedure, abridged: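 Human umbilical vein endothelial cells co-cultured with peripheral blood mononuclear cells; total protein measured by sulforhodamine B staining (0.1% SRB after 10% TCA fixation), absorbance at 560 nm, at 96 h. Bidirectional fit against DMSO baseline.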

Experiment [7] in a line: BSK_SAg_SRB: Viability Assessment in the BioMAP Diversity Plus: SAg Assay (AID 2283096).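 Note: cells read one day after compound addition; hits may be either gain or loss of signal compared with DMSO.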 The following applies: primary human HUVEC with PBMC. The procedure, abridged:
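Total protein by sulforhodamine B staining, 24 h after dosing, in HUVEC–PBMC co-culture; DMSO-referenced bidirectional fitting.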

Experiment [8] concerns the target Cytochrome P450 3A4 (Homo sapiens) (UniProt P08684). In words: NVS_ADME_hCYP3A4: NovaScreen (NVS) CYP450-related Enzyme Activity (ADME) Assay for human CYP3A4 (AID 2283110; active = hit-call score of the fitted dose curve at least 0.9, where 1 is the maximum). In a few lines: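 Compounds were first screened in duplicate at 10 uM against recombinant CYP3A4 produced in insect cells, then actives were run in concentration series. Enzyme activity was measured by fluorescence after 0.33 hour, with acetonitrile as baseline.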

In experiment [9] the target is human CYP1A1, CYP1A1 (gene 1543) (UniProt P04798). In words: NVS_ADME_hCYP1A1: NovaScreen (NVS) CYP450-related Enzyme Activity (ADME) Assay for human CYP1A1 (AID 2283100; active = hit-call score of the fitted dose curve at least 0.9, where 1 is the maximum). The procedure, abridged:
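Compounds first went through duplicate single-concentration testing at 10 uM against purified CYP1A1. Those passing a threshold such as 30% inhibition entered singleton dose-response, highest concentration 20 uM. Signal was fluorescence measured after 1 hour.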

In experiment [10] the target is Cytochrome P450 2C19 (Homo sapiens) (UniProt P33261). In words: NVS_ADME_hCYP2C19: NovaScreen (NVS) CYP450-related Enzyme Activity (ADME) Assay for human CYP2C19 (AID 2283113; active = hit-call score of the fitted dose curve at least 0.9, where 1 is the maximum;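 for AC50: potency for inhibition seen as loss of fluorescent signal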). The procedure, abridged: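 Chemicals first screened in duplicate at 10 uM against recombinant human enzyme produced in insect cells; confirmed actives then run as concentration series. Fluorogenic substrate turnover read by fluorescence after 1 h, normalised to acetonitrile.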

The target in experiment [11] is rat CYP1A2, Cyp1a2 (gene 24297) (UniProt P04799). In words: NVS_ADME_rCYP1A2: NovaScreen (NVS) CYP450-related Enzyme Activity (ADME) Assay for rat CYP1A2 (AID 2283115; active = hit-call score of the fitted dose curve at least 0.9, where 1 is the maximum). In a few lines: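 Cell-free recombinant rat enzyme with fluorogenic substrate, read by fluorescence intensity 1 hour after dosing. Loss of signal versus acetonitrile negative control; primary screen at 10 uM in duplicate, actives followed in concentration series.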

The target of experiment [12] is human CYP19A1, CYP19A1 (gene 1588) (UniProt P11511). In words: NVS_ADME_hCYP19A1: NovaScreen (NVS) CYP450-related Enzyme Activity (ADME) Assay for human CYP19A1 (AID 2283098; active = hit-call score of the fitted dose curve at least 0.9, where 1 is the maximum;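 note: potency for inhibitors seen as loss of fluorescent enzyme signal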). In a few lines: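 Biochem, cell-free; recombinant enzyme + specific substrate; fluorescence intensity at 0.5 h post-dose; 10 uM duplicate primary, conc. series for actives; acetonitrile = negative control/baseline; positive and negative controls on every plate.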

In experiment [13] the target is human CYP4F12, CYP4F12 (gene 66002) (UniProt Q9HCS2). The experiment in a line: NVS_ADME_hCYP4F12: NovaScreen (NVS) CYP450-related Enzyme Activity (ADME) Assay for human CYP4F12 (AID 2283111; active = hit-call score of the fitted dose curve at least 0.9, where 1 is the maximum). The procedure, abridged: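 Cell-free fluorescence assay of recombinant human CYP4F12 activity on a specific substrate, read 0.5 h after dosing. Primary screen in duplicate at 10 uM, then concentration series for actives; loss of signal fitted against acetonitrile negative control.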

For experiment [14], the target named is human CYP2C9, CYP2C9 (gene 1559) (UniProt P11712). The experiment in a line: NVS_ADME_hCYP2C9: NovaScreen (NVS) CYP450-related Enzyme Activity (ADME) Assay for human CYP2C9 (AID 2283108; active = hit-call score of the fitted dose curve at least 0.9, where 1 is the maximum). The procedure, abridged:
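Fluorescence readout of CYP2C9 activity (SF9-expressed human enzyme) at 0.75 h. The primary screen used 10 uM in duplicate, with concentration-response follow-up for actives; acetonitrile was the negative control.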

Chain of E-selectin (Homo sapiens) (P16581 whole entry, looked up): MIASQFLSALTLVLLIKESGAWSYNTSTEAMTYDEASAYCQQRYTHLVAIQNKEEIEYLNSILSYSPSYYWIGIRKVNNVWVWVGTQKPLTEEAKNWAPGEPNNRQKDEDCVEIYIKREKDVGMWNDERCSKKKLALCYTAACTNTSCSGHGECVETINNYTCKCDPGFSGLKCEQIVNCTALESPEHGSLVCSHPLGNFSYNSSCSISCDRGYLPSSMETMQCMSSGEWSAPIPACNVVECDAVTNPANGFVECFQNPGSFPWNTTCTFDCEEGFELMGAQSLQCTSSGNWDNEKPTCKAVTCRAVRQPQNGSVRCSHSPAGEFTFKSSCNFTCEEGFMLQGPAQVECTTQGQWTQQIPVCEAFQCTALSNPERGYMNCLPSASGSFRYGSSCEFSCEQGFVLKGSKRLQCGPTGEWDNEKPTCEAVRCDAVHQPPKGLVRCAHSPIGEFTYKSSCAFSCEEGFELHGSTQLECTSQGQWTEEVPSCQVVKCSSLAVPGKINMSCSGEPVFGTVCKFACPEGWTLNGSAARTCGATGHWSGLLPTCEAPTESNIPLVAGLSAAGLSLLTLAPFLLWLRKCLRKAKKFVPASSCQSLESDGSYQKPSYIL
Chain of human CYP4F12, CYP4F12 (gene 66002) (Q9HCS2 whole entry, looked up): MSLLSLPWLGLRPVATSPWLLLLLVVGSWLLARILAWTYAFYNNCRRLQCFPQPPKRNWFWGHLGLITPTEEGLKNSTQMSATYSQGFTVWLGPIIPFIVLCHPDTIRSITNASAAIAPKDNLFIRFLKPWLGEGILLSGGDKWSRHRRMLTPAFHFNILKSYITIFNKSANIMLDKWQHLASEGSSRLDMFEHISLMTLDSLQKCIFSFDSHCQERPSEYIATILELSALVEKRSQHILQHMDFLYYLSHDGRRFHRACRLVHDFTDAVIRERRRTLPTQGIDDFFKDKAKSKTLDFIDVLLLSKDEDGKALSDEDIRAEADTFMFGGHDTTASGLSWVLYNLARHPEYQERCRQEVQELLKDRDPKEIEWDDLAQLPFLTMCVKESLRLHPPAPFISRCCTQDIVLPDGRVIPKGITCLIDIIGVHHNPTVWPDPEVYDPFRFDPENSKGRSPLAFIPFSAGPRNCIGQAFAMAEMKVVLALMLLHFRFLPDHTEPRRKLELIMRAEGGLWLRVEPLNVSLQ
Chain of rat CYP1A2, Cyp1a2 (gene 24297) (P04799 whole entry, looked up): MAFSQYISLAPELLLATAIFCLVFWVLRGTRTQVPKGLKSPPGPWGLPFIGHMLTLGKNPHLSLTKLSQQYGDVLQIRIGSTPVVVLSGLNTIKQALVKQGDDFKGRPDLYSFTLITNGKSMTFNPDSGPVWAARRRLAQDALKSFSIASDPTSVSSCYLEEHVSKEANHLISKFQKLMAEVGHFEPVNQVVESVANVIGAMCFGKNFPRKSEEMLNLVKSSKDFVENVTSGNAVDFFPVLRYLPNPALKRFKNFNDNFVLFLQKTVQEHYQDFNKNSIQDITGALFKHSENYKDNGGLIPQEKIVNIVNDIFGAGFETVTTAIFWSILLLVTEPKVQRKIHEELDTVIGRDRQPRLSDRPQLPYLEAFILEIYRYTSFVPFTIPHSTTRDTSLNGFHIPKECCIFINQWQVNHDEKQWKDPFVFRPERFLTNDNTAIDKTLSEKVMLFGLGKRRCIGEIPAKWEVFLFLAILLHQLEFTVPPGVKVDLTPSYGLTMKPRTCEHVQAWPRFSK
Chain of human CYP19A1, CYP19A1 (gene 1588) (P11511 whole entry, looked up): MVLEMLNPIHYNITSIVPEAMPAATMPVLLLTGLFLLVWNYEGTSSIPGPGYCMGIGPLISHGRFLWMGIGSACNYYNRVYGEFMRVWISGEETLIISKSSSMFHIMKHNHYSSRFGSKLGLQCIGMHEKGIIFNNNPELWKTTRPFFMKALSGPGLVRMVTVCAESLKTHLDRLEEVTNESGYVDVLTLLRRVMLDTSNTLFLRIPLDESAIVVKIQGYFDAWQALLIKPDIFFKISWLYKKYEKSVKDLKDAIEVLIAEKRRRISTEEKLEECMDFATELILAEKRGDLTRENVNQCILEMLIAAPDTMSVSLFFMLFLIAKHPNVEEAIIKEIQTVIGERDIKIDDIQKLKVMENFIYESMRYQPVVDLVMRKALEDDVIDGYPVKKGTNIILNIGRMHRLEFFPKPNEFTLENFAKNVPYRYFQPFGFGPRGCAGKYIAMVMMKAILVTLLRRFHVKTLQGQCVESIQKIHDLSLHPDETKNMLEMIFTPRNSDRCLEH
Chain of human CYP2C9, CYP2C9 (gene 1559) (P11712 whole entry, looked up): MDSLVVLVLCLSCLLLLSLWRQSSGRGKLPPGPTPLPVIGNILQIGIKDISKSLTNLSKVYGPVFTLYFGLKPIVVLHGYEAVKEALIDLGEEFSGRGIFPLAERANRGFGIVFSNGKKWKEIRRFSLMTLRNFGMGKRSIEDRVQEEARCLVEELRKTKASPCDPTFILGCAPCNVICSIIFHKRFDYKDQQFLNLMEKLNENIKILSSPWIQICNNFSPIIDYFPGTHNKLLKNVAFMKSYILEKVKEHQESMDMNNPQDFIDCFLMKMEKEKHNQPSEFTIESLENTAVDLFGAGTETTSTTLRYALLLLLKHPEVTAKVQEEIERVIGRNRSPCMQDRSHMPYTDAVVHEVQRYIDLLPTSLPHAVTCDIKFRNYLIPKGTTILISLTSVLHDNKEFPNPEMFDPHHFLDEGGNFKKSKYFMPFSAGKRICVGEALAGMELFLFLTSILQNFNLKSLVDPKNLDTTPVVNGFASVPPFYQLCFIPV
Chain of Cytochrome P450 3A4 (Homo sapiens) (P08684 whole entry, looked up): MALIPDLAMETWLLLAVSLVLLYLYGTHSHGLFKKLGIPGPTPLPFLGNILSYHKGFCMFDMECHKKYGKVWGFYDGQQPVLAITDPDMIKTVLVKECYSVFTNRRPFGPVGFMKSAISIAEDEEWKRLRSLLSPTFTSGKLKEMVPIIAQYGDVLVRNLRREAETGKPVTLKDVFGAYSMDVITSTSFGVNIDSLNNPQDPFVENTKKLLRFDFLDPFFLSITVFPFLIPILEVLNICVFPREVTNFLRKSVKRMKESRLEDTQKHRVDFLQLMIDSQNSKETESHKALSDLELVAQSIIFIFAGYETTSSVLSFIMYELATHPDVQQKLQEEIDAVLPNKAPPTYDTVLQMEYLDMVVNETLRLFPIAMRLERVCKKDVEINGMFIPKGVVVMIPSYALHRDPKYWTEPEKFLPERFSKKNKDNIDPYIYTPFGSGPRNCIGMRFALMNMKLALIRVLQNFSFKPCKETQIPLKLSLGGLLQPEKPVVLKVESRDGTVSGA
Chain of human CYP1A1, CYP1A1 (gene 1543) (P04798 whole entry, looked up): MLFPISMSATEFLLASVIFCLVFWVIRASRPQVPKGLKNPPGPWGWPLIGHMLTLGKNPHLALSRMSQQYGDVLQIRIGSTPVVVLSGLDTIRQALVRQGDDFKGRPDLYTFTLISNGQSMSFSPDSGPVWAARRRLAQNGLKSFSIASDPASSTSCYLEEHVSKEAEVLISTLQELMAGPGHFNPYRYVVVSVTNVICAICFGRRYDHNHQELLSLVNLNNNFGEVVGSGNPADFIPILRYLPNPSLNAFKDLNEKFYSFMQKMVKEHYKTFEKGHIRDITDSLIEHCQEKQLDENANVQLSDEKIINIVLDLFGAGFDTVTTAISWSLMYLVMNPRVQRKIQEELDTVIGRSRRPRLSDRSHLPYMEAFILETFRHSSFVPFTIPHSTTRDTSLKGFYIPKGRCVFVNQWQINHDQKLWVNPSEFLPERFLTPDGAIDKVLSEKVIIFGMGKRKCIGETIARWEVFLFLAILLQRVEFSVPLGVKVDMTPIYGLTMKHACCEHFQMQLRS

In the case of `CCOC(=O)c1ccccc1C(=O)OCC`, the outcome in experiment [1], in experiment [2], in [3], in experiment [4], in experiment [5] and in experiment [6] was inactive. For the same molecule, the result in experiment [7] and in [8] was inactive.
As a reminder, the AC50 is the midpoint of the concentration-response curve, whichever way the signal moves. `CCOP(=S)(OCC)SCSCC`: the outcome in [1], in experiment [2], in experiment [3], in [4], in [5] and in experiment [6] was inactive. The outcome in experiment [7] was inactive. Moreover, the AC50 in [9] is 4.19 µM (active); in [10] it was 9.32 µM (active).
As to `c1ccc2c(c1)sc1ccccc12`, the result in experiment [1], in [2], in [3], in experiment [4], in [5] and in experiment [6] was inactive. Besides, the result in experiment [7] and in experiment [11] was inactive.
As for `O=S(=O)(c1ccc(O)cc1)c1ccc(O)cc1`, in experiment [12], the AC50 is 8.81 µM (active).
Take `O=[N+]([O-])c1ccccc1`: the outcome in [1], in experiment [2], in [3], in experiment [4], in [5] and in experiment [6] was inactive. In addition, the outcome in experiment [7] and in experiment [13] was inactive.
On to `OCC1CO1` (stereo not drawn), for which the result in [1], in experiment [3], in [4], in experiment [5], in [6] and in experiment [7] was inactive.
For the molecule `CCCCOCCOP(=O)(OCCOCCCC)OCCOCCCC`, the outcome in experiment [1], in experiment [2], in experiment [3], in experiment [4], in experiment [5] and in experiment [6] was inactive. Moreover, the outcome in experiment [7] and in [10] was inactive.
Consider `CCOP(=S)(OCC)SCn1nnc2ccccc2c1=O`, for which the result in experiment [1], in experiment [3], in experiment [4], in [5], in [6] and in experiment [7] was inactive. Also, the AC50 in experiment [2] was 15.9 µM (active); in [14], 1.43 µM (active); in [10], 3.57 µM (active).
For `CCNc1nc(Cl)nc(NC(C)(C)C)n1`, the values for the AC50 in experiment [1] and in experiment [10] were 6.26 µM (active) and 6.82 µM (active), respectively. Further, the result in experiment [2], in experiment [3], in experiment [4], in experiment [5], in experiment [6] and in experiment [7] was inactive.
Turning to `O=P1(N(CCCl)CCCl)NCCCO1` (stereo not drawn), the result in experiment [1], in [2], in experiment [3], in experiment [4], in [5] and in experiment [6] was inactive. For the same molecule, the outcome in experiment [7] and in experiment [13] was inactive.
